System: Vero E6 infected with SARS-CoV-2
Assay: inhibition of SARS-CoV-2 cytopathic effect; higher = more antiviral protection, active = above 15
Conditions: 48 h

Measured: inhibition of SARS-CoV-2 cytopathic effect

COc1cc2c(Oc3ccc(NC(=O)C4(C(=O)Nc5ccc(F)cc5)CC4)cc3F)ccnc2cc1OCCCN1CCOCC1 [foretinib]
inactive: 1 nM -0.07% | 8.33 nM -1.17% | 100 nM 2.06% | 833.33 nM -5.86% | 10000 nM -22.4%

N#CCC(=O)c1ccccc1
inactive: 1 nM 4.1% | 8.33 nM 4.15% | 100 nM 0.67% | 833.33 nM 2.33% | 10000 nM -0.41%

CCN(CC)Cc1nccn1-c1ccc([N+](=O)[O-])cc1C(=O)c1ccccc1Cl [nizofenone]
inactive: 1 nM -1.17% | 8.33 nM 0.76% | 100 nM -0.2% | 833.33 nM 0.15% | 10000 nM 1.83%

CCCCCCN(CCCCCC)C(=O)Cc1c(-c2ccc(F)cc2)[nH]c2ccccc12
inactive: 1 nM 5.1% | 8.33 nM 3.61% | 100 nM 3.88% | 833.33 nM 0.72% | 10000 nM -4.49%

O=C[C@H](F)[C@@H](O)[C@@H](O)[C@H](O)CO [2-fluoro-2-deoxy-D-galactose]
inactive: 1 nM 1.5% | 8.33 nM 1.13% | 100 nM 1.44% | 833.33 nM 1.15% | 10000 nM 0.92%

CCC[C@H](N[C@@H](C)C(=O)N1[C@H](C(=O)O)C[C@@H]2CCCC[C@@H]21)C(=O)O [perindoprilat]
inactive: 1 nM 4.13% | 8.33 nM -0.1% | 100 nM 3.43% | 833.33 nM 0.42% | 10000 nM -3.18%

COc1cc(N2CCC(N3CCN(C)CC3)CC2)ccc1Nc1ncc(Cl)c(Nc2ccccc2S(=O)(=O)C(C)C)n1
inactive: 1 nM -0.23% | 8.33 nM -4.02% | 100 nM -0.56% | 833.33 nM -0.6% | 10000 nM -15.5%

CN[C@@H](C)[C@H](O)c1ccccc1 [ephedrine]
inactive: 1 nM -1.32% | 8.33 nM -0.23% | 100 nM 1.57% | 833.33 nM 3.01% | 10000 nM -0.52%

CC1(C)CCC(C)(C)c2cc(C3(c4ccc(C(=O)O)cc4)OCCO3)ccc21
inactive: 1 nM -2.44% | 8.33 nM -2.21% | 100 nM 1% | 833.33 nM -0.7% | 10000 nM -1.37%

Cc1ccc2c(c1)=C(c1ccccc1)C(C1=NN(C(=O)CCC(=O)O)C(c3ccc(Br)cc3)C1)C(=O)N=2 (stereo not given)
inactive: 1 nM -0.42% | 8.33 nM -0.1% | 100 nM 2.84% | 833.33 nM 3.61% | 10000 nM 0.79%

Cc1cc(C(=O)Nc2cccc(C(=O)Nc3cccc(C(F)(F)F)c3)c2)on1
inactive: 1 nM 0.37% | 8.33 nM 3.92% | 100 nM -2.18% | 833.33 nM -1.26% | 10000 nM -3.26%

C[C@]12C=CC(=O)N[C@@H]1CC[C@@H]1[C@@H]2CC[C@]2(C)[C@@H](C(=O)Nc3cc(C(F)(F)F)ccc3C(F)(F)F)CC[C@@H]12 [dutasteride]
inactive: 1 nM -4.2% | 8.33 nM -3.31% | 100 nM 1.66% | 833.33 nM -2.35% | 10000 nM -7.18%

COc1cc(CCc2cc(NC(=O)c3ccc(N4CC(C)NC(C)C4)cc3)n[nH]2)cc(OC)c1 (stereo not given)
inactive: 1 nM -1.78% | 8.33 nM 1.81% | 100 nM 1.04% | 833.33 nM -1.56% | 10000 nM -1.21%

CCn1c2ccccc2c2cc(Nc3ccnc(NCCCN4CCOCC4)n3)ccc21
inactive: 1 nM -2.13% | 8.33 nM -1.13% | 100 nM 0.05% | 833.33 nM -0.2%
active: 10000 nM 69.3%

COc1ccc(C(C)(C)C)cc1CN[C@H]1C2CCN(CC2)[C@H]1C(c1ccccc1)c1ccccc1 [maropitant]
inactive: 1 nM 2.55% | 8.33 nM 0.73% | 100 nM -1.99% | 833.33 nM -1.66% | 10000 nM 12.5%

C[S+]([O-])CCCCN=C=S (stereo not given) [sulforaphane]
inactive: 1 nM -7.22% | 8.33 nM -6.04% | 100 nM -3.89% | 833.33 nM -3.35%
active: 10000 nM 35.2%

Cc1ccc([N+](=O)[O-])cc1O [2-methyl-5-nitrophenol]
inactive: 1 nM -2.8% | 8.33 nM -2.93% | 100 nM -4.49% | 833.33 nM -3.09% | 10000 nM -2.25%

CCCCCCCCCCCCCCCC(=O)C(F)(F)F
inactive: 1 nM -1.4% | 8.33 nM 0.3% | 100 nM -10.8% | 833.33 nM -13.2% | 10000 nM -0.25%

CNC(=S)C1(c2ccccn2)CCCS1 (stereo not given) [picartamide]
inactive: 1 nM -4.38% | 8.33 nM 0.23% | 100 nM -0.26% | 833.33 nM 2.39% | 10000 nM 6.75%

CN(C)CCCN1c2ccccc2Sc2ccccc21 [promazine]
inactive: 1 nM 2.47% | 8.33 nM -1.16% | 100 nM 0.93% | 833.33 nM 0.57% | 10000 nM -0.38%

COc1cc(C[C@H]2C(=O)OC[C@@H]2Cc2ccc(OC)c(OC)c2)ccc1O [arctigenin]
inactive: 1 nM -2.79% | 8.33 nM 0.36% | 100 nM -2.78% | 833.33 nM 0.01% | 10000 nM 2.1%

CN(C)CCCC(=O)Nc1ccc(C(=O)Nc2cccc(Nc3ncc(Cl)c(-c4c[nH]c5ccccc45)n3)c2)cc1
inactive: 1 nM 1% | 8.33 nM -3.04% | 100 nM -1.78% | 833.33 nM -0.35% | 10000 nM -3.93%

O=C(NCCNCC(O)COc1ccc(O)cc1)N1CCOCC1 (stereo not given) [xamoterol]
inactive: 1 nM -2.07% | 8.33 nM -0.88% | 100 nM -0.13% | 833.33 nM 0.01% | 10000 nM 3.26%

O=S(=O)(O)CCSSCCS(=O)(=O)O [dimesna]
inactive: 1 nM -0.79% | 8.33 nM 0.36% | 100 nM 0.65% | 833.33 nM -1.27% | 10000 nM -1.4%

O=c1[nH]c2ccc(Cl)cc2c(N[C@@H]2CN3CCC2CC3)c1-c1nc2ccccc2[nH]1
inactive: 1 nM 0.01% | 8.33 nM 0.79% | 100 nM -0.9% | 833.33 nM -5.44% | 10000 nM -15.4%

NC(=O)C(c1ccccc1)(c1ccccc1)[C@@H]1CCN(CCc2ccc3c(c2)CCO3)C1 [darifenacin]
inactive: 1 nM -1.18% | 8.33 nM 0.61% | 100 nM 2.83% | 833.33 nM 0.42% | 10000 nM -5.65%

CNCCn1c(=O)c2cc(OC)c(OC)cc2c2cnc3cc4c(cc3c21)OCO4
inactive: 1 nM 3.31% | 8.33 nM 1.57% | 100 nM -1.27% | 833.33 nM -9.93% | 10000 nM -15.7%

C[C@]12Cc3c[nH]nc3C[C@@H]1CC[C@@H]1[C@@H]2CC[C@@]2(C)[C@H]1CC[C@]2(C)O [stanozolol]
inactive: 1 nM -3.58% | 8.33 nM -5.17% | 100 nM -4.66% | 833.33 nM -3.19% | 10000 nM -5.61%

CCc1ccc(OCc2ccccc2C(=O)Nc2ccc3nc(C)cc(N)c3c2)cc1
inactive: 1 nM 0.87% | 8.33 nM 3.61% | 100 nM 2.46% | 833.33 nM 1.94% | 10000 nM -28.4%

Fc1ccc([C@@H]2CCNC[C@H]2COc2ccc3c(c2)OCO3)cc1 [paroxetine]
inactive: 1 nM -4.2% | 8.33 nM -2.01% | 100 nM -2.05% | 833.33 nM -1.89% | 10000 nM -13.1%

O=c1[nH]cnc2c1ncn2[C@H]1CC[C@@H](CO)O1 [didanosine]
inactive: 1 nM 0.07% | 8.33 nM -2.03% | 100 nM 2.16% | 833.33 nM 3.97% | 10000 nM -1.54%

NCCCC[C@@H]1NC(=O)[C@@H](Cc2c[nH]c3ccccc23)NC(=O)[C@H](c2ccccc2)NC(=O)[C@@H]2C[C@@H](OC(=O)NCCN)CN2C(=O)[C@H](Cc2ccccc2)NC(=O)[C@H](Cc2ccc(OCc3ccccc3)cc2)NC1=O [pasireotide]
inactive: 1 nM -6.41% | 8.33 nM -8.12% | 100 nM -5.04% | 833.33 nM -4.91% | 10000 nM -5.41%

Nc1ncnc2c1ncn2[C@@H]1O[C@H](COP(=O)(O)OP(=O)(O)OP(=O)(O)OP(=O)(O)OC[C@H]2O[C@@H](n3cnc4c(N)ncnc43)[C@H](O)[C@@H]2O)[C@@H](O)[C@H]1O [diadenosine-tetraphosphate]
inactive: 1 nM 1.69% | 8.33 nM 0.56% | 100 nM 0.34% | 833.33 nM 1.06% | 10000 nM -1.97%

O[C@@H]1CO[C@H]2[C@@H]1OC[C@@H]2O [isosorbide]
inactive: 1 nM -0.13% | 8.33 nM 1.81% | 100 nM 1.18% | 833.33 nM 3.22% | 10000 nM 3.05%

Nc1ccc(S(=O)(=O)Nc2ccc(Cl)nn2)cc1 [sulfachlorpyridazine]
inactive: 1 nM 0.57% | 8.33 nM -0.21% | 100 nM 1.77% | 833.33 nM -1.32% | 10000 nM 0.69%

NCC(=O)N1C[C@H](NC(=O)c2ccccc2)C[C@H]1C(=O)O [danegaptide]
inactive: 1 nM -2% | 8.33 nM -0.68% | 100 nM 1.14% | 833.33 nM -0.88% | 10000 nM 3.55%

Cc1nc2c(c(=O)[nH]1)CSCC2
inactive: 1 nM 1.12% | 8.33 nM -1.82% | 100 nM 0.46% | 833.33 nM 0.11% | 10000 nM 4.1%

O=C(O)[C@]1(Cc2cccc(Nc3nccs3)n2)CC[C@@H](Oc2cccc(Cl)c2F)CC1
inactive: 1 nM 0.11% | 8.33 nM -0.24% | 100 nM -0.82% | 833.33 nM -6.57% | 10000 nM -5.28%

CN1c2ccccc2C(NCCCCCCC(=O)O)c2ccc(Cl)cc2S1(=O)=O (stereo not given) [tianeptine]
inactive: 1 nM 6.9% | 8.33 nM -1.19% | 100 nM 0.25% | 833.33 nM 2.13% | 10000 nM -1.2%

Reference: the supplement of paper PMC13380429
